From PubChem BioAssay (NCATS)
Records with an inconclusive call do not appear. Unless noted, calls come from the whole dose curve; as a rule, active = well fitted curve in either direction with a large enough effect (not every such curve was filed as active); inconclusive = small, poorly fitted or top-dose-only effect, or another doubt; inactive = flat fitted curve, though single readings scatter.

How the values were obtained:
[1] = AP1 Signaling Pathway (AID 357); conditions: ME-180 AP-1-bla reporter, EGF-induced, beta-lactamase ratio, 5 h; at 17.2 µM (top of the series) unless noted;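 note: ME-180 reporter cells stimulated with EGF at its EC50 level; % is set by controls: 0 for no effect and ±100 for the full control effect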
Summary of the method: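 Modulation of EGF-driven AP-1 transcription was assessed with a beta-lactamase reporter in ME-180 cells. Compound and EC50 EGF were co-incubated 5 hours at 37 °C before 2.5-hour CCF4 loading at room temperature and dual-emission reading.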

[2] = NFAT Signaling Pathway (AID 444); conditions: Jurkat NFAT-bla M1, carbachol, beta-lactamase ratio, 5 h; at 17.2 µM (top of the series) unless noted;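 note: carbachol stimulus at about its EC50 of 1 µM final; % is set by controls: 0 for no effect and ±100 for the full control effect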
Summary of the method: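 Jurkat cells carrying an NFAT-driven β-lactamase reporter and co-transfected muscarinic M1 receptor were treated with compound plus carbachol (1 uM final, an EC50 level) for 5 h at 37 °C. CCF4 loading followed for 1 h at RT; 460/530 nm ratio gave %activity.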

[3] = Stat Signaling Pathway (AID 446); conditions: ME-180 (cervical carcinoma) SIE beta-lactamase reporter, IL-6 stimulated, 5 h; at 17.2 µM (top of the series) unless noted;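 note: ME-180 cervical cancer cells given 40 pM IL-6 alongside compound; SIE-controlled beta-lactamase reporter measured as 460/530 nm FRET emission ratio; % is set by controls: 0 for no effect and ±100 for the full control effect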
Summary of the method: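 Compound effects on IL-6-induced STAT reporter activity were measured in ME-180 cells. After overnight culture, cells were co-treated with 40 pM IL-6 for 5 hrs before beta-lactamase substrate loading at room temperature.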

[4] = target: Glucocorticoid receptor (Homo sapiens) (UniProt P04150); experiment: GR-GFP Redistribution (AID 450;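 active = compounds whose dose series gives a full or clear partial fitted curve of increased nuclear translocation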; note: potency is the fitted concentration of half-maximal effect)
Glucocorticoid receptor (Homo sapiens), sequence (P04150 whole entry, looked up): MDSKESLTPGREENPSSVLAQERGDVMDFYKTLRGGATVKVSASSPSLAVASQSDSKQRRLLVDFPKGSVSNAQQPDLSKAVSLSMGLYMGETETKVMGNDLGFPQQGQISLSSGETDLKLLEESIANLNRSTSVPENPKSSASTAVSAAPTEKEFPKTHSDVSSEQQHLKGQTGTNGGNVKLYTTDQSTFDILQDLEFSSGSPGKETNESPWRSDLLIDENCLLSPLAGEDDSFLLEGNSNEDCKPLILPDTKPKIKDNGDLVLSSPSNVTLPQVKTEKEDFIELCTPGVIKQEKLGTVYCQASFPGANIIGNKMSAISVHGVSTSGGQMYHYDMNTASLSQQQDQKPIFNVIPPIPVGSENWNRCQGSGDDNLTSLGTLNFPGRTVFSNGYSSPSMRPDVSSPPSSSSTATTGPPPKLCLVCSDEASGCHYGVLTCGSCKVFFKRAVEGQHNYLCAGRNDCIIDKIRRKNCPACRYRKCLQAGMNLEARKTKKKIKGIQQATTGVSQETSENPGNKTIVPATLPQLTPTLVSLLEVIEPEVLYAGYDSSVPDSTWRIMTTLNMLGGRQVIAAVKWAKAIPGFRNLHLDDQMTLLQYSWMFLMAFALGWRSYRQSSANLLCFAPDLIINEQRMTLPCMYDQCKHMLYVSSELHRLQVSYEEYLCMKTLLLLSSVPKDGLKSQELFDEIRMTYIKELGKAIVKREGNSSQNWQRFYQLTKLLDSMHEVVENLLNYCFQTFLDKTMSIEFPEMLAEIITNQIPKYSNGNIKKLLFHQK

CCOC(=O)c1cc(CC)sc1NC(=O)C1CC1
inactive: activity change, negative = inhibition [1] -23.9% | activity change, negative = inhibition [2] 12.8% | activity, negative = inhibition [3] -13.8% | Potency [4] > 20.6 µM

CCOC(=O)c1[nH]c2ccc(Br)cc2c1NC(=O)CCN1CCN(C(=O)OCC)CC1
inactive: activity change, negative = inhibition [1] -25% | activity change, negative = inhibition [2] -25.7% | activity, negative = inhibition [3] -26.2% | Potency [4] > 20.6 µM

O/N=C/c1ccc(OCC(O)COc2ccc(/C=N/O)cc2)cc1
inactive: activity change, negative = inhibition [1] -15.3% | activity change, negative = inhibition [2] -1.17% | activity, negative = inhibition [3] 4.46% | Potency [4] > 20.6 µM

CCNC(=O)Nn1c(C)nnc1C
inactive: activity change, negative = inhibition [1] 15.4% | activity change, negative = inhibition [2] -5.86% | activity, negative = inhibition [3] 6.6% | Potency [4] > 20.6 µM

COc1cc(C2C(C#N)=C(N)Oc3cc(C)n(Cc4ccccn4)c(=O)c32)cc2c1OCO2 (stereo unspecified)
inactive: activity change, negative = inhibition [1] -7.44% | activity change, negative = inhibition [2] -12.8% | activity, negative = inhibition [3] -4.06% | Potency [4] > 20.6 µM

COc1ccc(N2C(=O)CN=C2Nc2nc(C)cc(C)n2)cc1
inactive: activity change, negative = inhibition [1] 8.39% | activity change, negative = inhibition [2] -10% | activity, negative = inhibition [3] 4.62% | Potency [4] > 20.6 µM

CCCCC1CC1C(=O)Nc1ccc(OC)c(OC)c1 (stereo unspecified)
inactive: activity change, negative = inhibition [1] -2.76% | activity change, negative = inhibition [2] 3.38% | activity, negative = inhibition [3] 6.67% | Potency [4] > 20.6 µM

CN(C)c1nc(OCCOC(=O)Nc2ccc(Cl)cc2Cl)nc(N(C)C)n1
inactive: activity change, negative = inhibition [1] -3.73% | activity change, negative = inhibition [2] -3.72% | activity, negative = inhibition [3] -7.35% | Potency [4] > 20.6 µM

C=CCn1cnc2c(c1=O)c1nc3ccccc3nc1n2-c1ccc(C)cc1
inactive: activity change, negative = inhibition [1] -1.69% | activity change, negative = inhibition [2] -10.5% | activity, negative = inhibition [3] -8.6% | Potency [4] > 20.6 µM

CC1(C)CC(=O)C=C(NCc2ccncc2)C1
inactive: activity change, negative = inhibition [1] 10% | activity change, negative = inhibition [2] -8.43% | activity, negative = inhibition [3] 8.27% | Potency [4] > 20.6 µM

CC(O)CNc1nc2c(c(=O)n(C)c(=O)n2C)n1Cc1cccc(C(F)(F)F)c1 (stereo unspecified)
inactive: activity change, negative = inhibition [1] -10.4% | activity change, negative = inhibition [2] 4.56% | activity, negative = inhibition [3] -0.279% | Potency [4] > 20.6 µM

Cc1cc(C)nc(N(C#N)CC(=O)N(c2ccccc2)C(C)C)n1
inactive: activity change, negative = inhibition [1] -11% | activity change, negative = inhibition [2] 4.64% | activity, negative = inhibition [3] 7.49% | Potency [4] > 20.6 µM

CCCC1C(c2ccc(OC)cc2)C(C#N)(C#N)C2(C#N)CC1(N)NC2=O (stereo unspecified)
inactive: activity change, negative = inhibition [1] 7.74% | activity change, negative = inhibition [2] -5.15% | activity, negative = inhibition [3] -5.79% | Potency [4] > 20.6 µM

COc1ccc(C(=O)Nc2nc(N)n(-c3ccccc3)n2)cc1OC
inactive: activity change, negative = inhibition [1] -0.0315% | activity change, negative = inhibition [2] -1.36% | activity, negative = inhibition [3] 1.75% | Potency [4] > 20.6 µM

Cn1c(=O)c2c(nc(NCc3ccco3)n2Cc2ccccc2Cl)n(C)c1=O
inactive: activity change, negative = inhibition [1] 16.7% | activity change, negative = inhibition [2] 2.77% | activity, negative = inhibition [3] -14.8% | Potency [4] > 20.6 µM

CC(=O)Oc1ccccc1C1OCCN1C(C)=O (stereo unspecified)
inactive: activity change, negative = inhibition [1] 14.2% | activity change, negative = inhibition [2] -10.3% | activity, negative = inhibition [3] 17% | Potency [4] > 20.6 µM

CN(C)c1nc2sc3c(c2c(=O)n1C)CC(C)(C)OC3
inactive: activity change, negative = inhibition [1] -6.89% | activity change, negative = inhibition [2] -2.36% | activity, negative = inhibition [3] 10.9% | Potency [4] > 20.6 µM

Cn1c(=NCC(O)COc2ccccc2)sc2ccccc21 (stereo unspecified)
inactive: activity change, negative = inhibition [1] -7.25% | activity change, negative = inhibition [2] -13.4% | activity, negative = inhibition [3] 8.49% | Potency [4] > 20.6 µM

Cc1c(OCc2ccccc2)c(=O)ccn1Cc1ccccc1
inactive: activity change, negative = inhibition [1] -8.27% | activity change, negative = inhibition [2] -0.234% | activity, negative = inhibition [3] 1.99% | Potency [4] > 20.6 µM
